Source: PubChem BioAssay (National Center for Advancing Translational Sciences (NCATS))
Sm TGR inh: S. mansoni TGR enzyme inhibition; purified TGR, DTNB reduction, TNB absorbance 405 nm; Potency, µM (top dose mostly 114 µM), inactives show at the top dose activity change, negative = inhibition, actives largely listed as inhibitors; 360,000 tested, 3% active; active = well fitted inhibition curve with a large enough effect; inconclusive = small, poorly fitted or top-dose-only effect; inactive = no such curve, though single readings can be large or run the other way; also: % is scaled to controls: 0 for no effect and ±100 for the full control effect; nearly all actives have a fitted effect of over 60% in size
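Kinetic colorimetric format: TGR-catalysed, NADPH-driven DTNB reduction monitored via TNB absorbance. Enzyme dispensed at 20 nM; compound exposure 15 min at room temperature before reaction start.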
SARS PLpro yeast: SARS-CoV PLP inhibition in yeast | AID 485353 | S. cerevisiae expressing SARS-CoV PLpro, growth rescue | Potency, µM (highest dose often 32.9 µM), without a hit: at the highest dose activity, positive = growth rescue, actives largely listed as activators | 330,000 tested, 0.19% active; calls by dose curve; also: 0% is about no effect; nearly all actives have a fitted effect of over 55% in size
* hit, by the source's call; ? = inconclusive; / = not tested or not shown; [ ] = remark or other dose. A selection: hits, their analogues and other compounds. The true share with any hit is near 3%. Potency is read from the fitted curve at half-maximal effect.

SMILES | Sm TGR inh | SARS PLpro yeast
C#CCOCCOCCOCCNc1nc(N2CCN(C(=O)[C@H]([C@@H](C)CC)n3cc([C@@H](N)Cc4ccc(O)cc4)nn3)CC2)nc(N2CCN(C(=O)[C@H](CCCCN)n3cc([C@@H](N)CO)nn3)CC2)n1 | 20µM* | 0.6%
CCC(=O)N1CCc2cc(CNS(=O)(=O)c3ccc(NC(=O)CC(C)C)cc3)ccc21 | 5.9% | /
Cc1ccc(NC(=O)Cn2c(-c3nonc3N)nc3ccccc32)cc1Cl | 4.7% | /
Cn1c(=S)c2[nH]c(SCCN3CCCC3)nc2n(C)c1=O | 39.8µM* | -6.1%
Cc1ccc(C(C(=O)NC(C)(C)C)N(Cc2ccco2)C(=O)Cn2nnc(-c3cccs3)n2)cc1 (centres undefined) | 1.4% | -19.8%
CCOc1ccc(CCNC(=O)C(CC)n2nc(C)c3c(C)n(-c4ccccc4)nc3c2=O)cc1 (centres undefined) | 8.1% | /
Cn1cnnc1SCc1ccc(-c2ccc(Br)cc2)o1 | 25.1µM* | -0.4%
O=C1CC(Sc2nnc(-c3ccccc3O)o2)C(=O)N1c1ccccc1 (centres undefined) | 3.98µM* | -23.4%
COc1ccc(C2/C=C\CN(Cc3ccco3)CC(=O)N2Cc2ccc(F)cc2)cc1 (centres undefined) | 31.6µM* | -1.8%
COc1cccc(C(=O)NC(c2ccc(Cl)cc2)c2cc(Cl)c3cccnc3c2O)c1 (centres undefined) | 3.1% | /
O=C(O)CCCNc1cc(N2CCN(C3CCCCC3)CC2)c2noc3c2c1C(=O)c1ccccc1-3 | -0.4% | /
CCCOc1ccc(NC(=O)CC2C(=O)N(c3ccc(OC)cc3)C(=O)N2CCc2ccncc2)cc1 (centres undefined) | 9.6% | /
O=C(CSc1nnc(-c2ccc(S(=O)(=O)N3CCCC3)cc2)o1)NCc1ccco1 | 44.7µM* | -7.7%
Cc1ccc(NC(=O)CSc2nccn2C2CCCC2)cc1Cl | -13.1% | /
NNC(=S)Nc1ccc(S(=O)(=O)N2CCOCC2)cc1 | -2.7% | -0.5%
COc1ccc(S(=O)(=O)Cc2ccc(C(=O)N3CCN(Cc4ccccc4)CC3)o2)cc1 | ? | 14.5%
COc1ccc(-c2ccc(CCC(=O)O)n2NC(N)=O)cc1 | 44.7µM* | 0.1%
Cc1cc(C)cc(N2C(=O)CC(N3CCOCC3)C2=O)c1 (centres undefined) | 50.1µM* | -27.5%
C#CCOCCOCCOCCNc1nc(N2CCN(C(=O)[C@H](CCC(=O)O)n3cc(C(N)CO)nn3)CC2)nc(N2CCN(C(=O)[C@H](Cc3ccc(O)cc3)n3cc(C(N)CC(C)C)nn3)CC2)n1 (some centres undefined) | 10µM* | -2.5%
CCN1CCN(C(c2ccccc2F)c2c(O)cc(C)n(CCOC)c2=O)CC1 (centres undefined) | 7.94µM* | /
Cc1ccc(Cl)cc1NC(=O)C(=O)NCCc1sc(-c2ccc(F)cc2)nc1C | -0.6% | /
O=C(O)CCCN1C(=O)/C(=C\c2ccco2)SC1=S | ? | -0.1%
COC(=O)c1cccc(CN2C(=O)SC(Nc3ccc(Br)cc3)C2=O)c1 (centres undefined) | 1.4% | /
O=C(CCNS(=O)(=O)c1ccc(Br)s1)Nc1ccc(Br)cc1 | -19.8% | /
CC1CCN(C(=O)c2cc3c(=O)n(C)c4cc(Cl)ccc4c3s2)CC1 | 8.2% | /
SMILES | Sm TGR inh | SARS PLpro yeast
O=C(NCc1cccc(Cl)c1)c1cccn1-c1nnc(N2CCCC2)s1 | -1.4% | /
Cc1cccc(CNC(=O)C2CCN(c3nnc(-n4c(C)ccc4C)s3)CC2)c1 | -34.0% | /
CCCC(=O)NC(C)c1nc2ccccc2n1Cc1ccccc1 (centres undefined) | 1.1% | /
COc1ccc(CNC(=O)Cn2c(=O)nc(-c3ccccc3)c3ccccc32)cc1OC | 1.4% | /
Cc1cccc(C)c1Nc1c(-c2ccccc2Cl)nc2cnccn12 | -12.2% | /
COc1ccc(C(=O)Oc2cc(N)n(S(=O)(=O)c3ccccc3)n2)cc1 | 2.2% | 0.2%
COc1ccc(CNC(=O)c2nc(S(=O)(=O)Cc3ccccc3)ncc2Cl)cc1 | 2.51µM* | -8.4%
O=C(NCCCO)/C(=C\c1ccco1)NC(=O)c1ccc(Br)o1 | ? | 13.3%
O=C(Nc1cccc(S(=O)(=O)NC2=NCCC2)c1)c1ccc(F)cc1 | / | -3.3%
Cc1ccc(OCc2nc3ccccc3n2CCOc2ccc(Cl)cc2)cc1 | 8.0% | /
Cc1cc(NC(=O)CCS(=O)(=O)c2nc(-c3ccccc3)cc(C(F)(F)F)n2)no1 | 31.6µM* | -10.0%
COc1cccc(CNC(=O)C2CCN(S(=O)(=O)c3c(C)noc3/C=C/c3cccs3)CC2)c1 | -0.1% | /
COc1ccc(C2C(=O)N(C3CCCCCC3)CC(=O)N2Cc2ccccc2)cc1 (centres undefined) | 11.3% | /
Cc1ccc(S(=O)(=O)Cc2ccc(C(=O)N3CCN(c4cccc(C)c4C)CC3)o2)cc1 | ? | -6.9%
Clc1ccc(/C=N/N2CCCCC2)cc1 | 8.8% | -0.3%
Brc1ccc(-c2nc3ncccn3c2Nc2ccc3c(c2)OCCO3)o1 | -26.9% | 9.5%
CCOC(=O)C1CCCN(C2CC(=O)N(c3ccc(C)c(C)c3)C2=O)C1 (centres undefined) | 44.7µM* | -37.7%
Cc1c(N=Nc2ccc(O)cc2)c(=O)n(-c2ccccc2)n1C | -1.0% | 0.3%
Cc1ccc(CNC(=O)c2cn(C)c(=O)c3c2c2ccccc2n3C)o1 | 22.4µM* | 5.3%
O=C(O)CN1C(=O)/C(=C\c2ccc(OC(=O)c3ccco3)cc2)SC1=S | -34.5% | -2.9%
O=[N+]([O-])c1ccc(Cl)c(S(=O)(=O)/N=C(/Nc2cccnc2)c2ccccc2)c1 | / | 7.6%
CS(=O)(=O)c1nc(-c2ccccc2)cc(C(F)(F)F)n1 | 10µM* | -95.4%
Cc1ccc(C(=O)N2CC(=O)Nc3ccc(Br)cc3C2c2ccc(F)cc2)cc1C (centres undefined) | -2.9% | /
O=C(N/N=C\c1ccco1)c1cncc(Br)c1 | 0.4% | -0.7%
CN(Cc1ccco1)C(=O)CN1C(=O)NC2(CCCC2)C1=O | / | 6.5%
SMILES | Sm TGR inh | SARS PLpro yeast
Cc1cc(C=O)c(C)n1-c1cc(C(F)(F)F)ccc1N1CCOCC1 | 50.1µM* | /
COc1ccc(CC(=O)OCC(=O)NCc2ccco2)cc1OC | 39.8µM* | -0.4%
CN1C(=O)C(Cc2c[nH]c3ccccc23)C(=O)N(C)C1=O | 14.1µM* | -8.3%
Cc1sc2ncn(CC(=O)N3CCN(c4ccccc4F)CC3)c(=O)c2c1S(=O)(=O)N1CCN(c2ncccn2)CC1 | 6.0% | /
CCOC(=O)c1[nH]c2ccccc2c1NC(=O)c1ccc(S(=O)(=O)N(C)C)cc1 | 0.0% | ?
CC(C)N(C(=O)c1cc2c(Cl)nc3ccccc3c2s1)C1CCCCC1 | 0.6% | /
